In paper PMC4081100, “A DNA-binding-site landscape and regulatory network analysis for NAC transcription factors in Arabidopsis thaliana”:

Columns and labels:
Test in all cases: universal protein binding microarray (PBM); transcription factors of Arabidopsis thaliana; high values mean tight binding
GST-ANAC092(1-176) = target: T1, GST-ANAC092(1-176) (Arabidopsis thaliana, UniProt Q9FKA0 1-176); settings: protein: recombinant; tags: GST; chain copies: 2; dsDNA, one strand shown
T1 sequence: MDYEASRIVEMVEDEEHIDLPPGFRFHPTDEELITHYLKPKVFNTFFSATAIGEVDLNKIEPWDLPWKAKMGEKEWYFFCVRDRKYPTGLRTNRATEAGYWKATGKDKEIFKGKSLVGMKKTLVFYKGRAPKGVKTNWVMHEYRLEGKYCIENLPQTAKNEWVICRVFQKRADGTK
Procedure, shortened: (§1)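 Each value is a normalised enrichment score (E-score) describing binding. The GST-tagged proteins, NAC-domain, full-length or DNA-binding-domain, were induced in cells (zinc-finger proteins with zinc acetate added) and purified on glutathione–Sepharose 4B. They were applied at 200 to 500 nM final, in duplicate, to double-stranded custom all-10-mer Agilent 4 × 180K arrays, and gapped and ungapped 8-mers were scored.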

GST-ANAC019 NAC domain = target: T2, GST-ANAC019 NAC domain (Arabidopsis thaliana, UniProt Q9C932 14-162); settings: protein: recombinant; tags: GST; chain copies: 2; dsDNA, one strand shown
T2 sequence: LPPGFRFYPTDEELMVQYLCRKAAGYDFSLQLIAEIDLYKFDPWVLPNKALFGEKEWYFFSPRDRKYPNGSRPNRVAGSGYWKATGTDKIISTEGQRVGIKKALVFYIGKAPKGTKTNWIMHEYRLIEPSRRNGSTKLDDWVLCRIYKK
Procedure, shortened: as §1

GST-ANAC055(1-171) = target: T3, GST-ANAC055(1-171) (Arabidopsis thaliana, UniProt Q9LDY8 1-171); settings: protein: recombinant; tags: GST; chain copies: 2; dsDNA, one strand shown
T3 sequence: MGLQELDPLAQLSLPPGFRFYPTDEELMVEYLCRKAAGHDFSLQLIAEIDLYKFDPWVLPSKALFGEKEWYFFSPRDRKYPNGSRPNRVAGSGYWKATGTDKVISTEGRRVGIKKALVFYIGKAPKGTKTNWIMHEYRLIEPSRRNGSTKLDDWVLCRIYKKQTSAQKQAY
Procedure, shortened: as §1

[1] = target: T4, GST-ANAC092(1-285) full length (Arabidopsis thaliana, UniProt Q9FKA0 1-285); settings: protein: recombinant; tags: GST; chain copies: 2; dsDNA, one strand shown
T4 sequence: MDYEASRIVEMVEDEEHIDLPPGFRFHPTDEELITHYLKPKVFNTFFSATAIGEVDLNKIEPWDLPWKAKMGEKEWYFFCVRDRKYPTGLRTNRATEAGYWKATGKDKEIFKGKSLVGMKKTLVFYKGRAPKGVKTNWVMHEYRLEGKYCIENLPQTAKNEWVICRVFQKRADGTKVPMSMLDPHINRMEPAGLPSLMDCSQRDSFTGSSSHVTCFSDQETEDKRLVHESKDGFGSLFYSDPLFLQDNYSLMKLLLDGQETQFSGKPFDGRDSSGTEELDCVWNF
Procedure, shortened: as §1

GST-NST2(1-184) = target: T5, GST-NST2(1-184) (Arabidopsis thaliana, UniProt Q9M274 1-184); settings: protein: recombinant; tags: GST; chain copies: 2; dsDNA, one strand shown
T5 sequence: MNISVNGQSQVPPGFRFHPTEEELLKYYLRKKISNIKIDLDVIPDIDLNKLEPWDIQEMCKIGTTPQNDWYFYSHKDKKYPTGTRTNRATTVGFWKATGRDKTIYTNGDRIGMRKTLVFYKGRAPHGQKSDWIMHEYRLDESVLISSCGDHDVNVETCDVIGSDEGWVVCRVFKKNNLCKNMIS
Procedure, shortened: as §1

GST-SND1(1-203) = target: T6, GST-SND1(1-203) (Arabidopsis thaliana, UniProt Q9LPI7 1-203); settings: protein: recombinant; tags: GST; chain copies: 2; dsDNA, one strand shown
T6 sequence: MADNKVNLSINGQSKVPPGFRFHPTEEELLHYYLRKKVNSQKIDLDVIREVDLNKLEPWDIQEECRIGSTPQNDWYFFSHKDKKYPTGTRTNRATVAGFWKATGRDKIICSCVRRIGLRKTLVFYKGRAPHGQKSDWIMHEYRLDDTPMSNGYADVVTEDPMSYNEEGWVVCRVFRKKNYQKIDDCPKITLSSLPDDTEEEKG
Procedure, shortened: as §1

GST-ATAF1 NAC domain = target: T7, GST-ATAF1 NAC domain (Arabidopsis thaliana, UniProt Q39013 7-158); settings: protein: recombinant; tags: GST; chain copies: 2; dsDNA, one strand shown
T7 sequence: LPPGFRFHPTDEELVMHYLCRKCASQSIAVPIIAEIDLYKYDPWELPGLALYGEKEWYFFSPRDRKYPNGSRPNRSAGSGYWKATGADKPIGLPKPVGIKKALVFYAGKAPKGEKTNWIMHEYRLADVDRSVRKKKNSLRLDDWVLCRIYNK
Procedure, shortened: as §1

GST-NTL6(1-168) = GST-NTL6(1-168) (Arabidopsis thaliana, UniProt Q9SCK6 1-168); settings: protein: recombinant; tags: GST; chain copies: 2; dsDNA, one strand shown
Chain of GST-NTL6(1-168) (Q9SCK6 1-168): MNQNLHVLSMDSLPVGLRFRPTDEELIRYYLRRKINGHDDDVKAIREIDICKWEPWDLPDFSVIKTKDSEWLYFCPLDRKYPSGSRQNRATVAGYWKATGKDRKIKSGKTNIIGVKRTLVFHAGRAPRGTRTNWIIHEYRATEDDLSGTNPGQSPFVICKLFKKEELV
Procedure, shortened: as §1

GST-NTL8 NAC domain = target: T8, GST-NTL8 NAC domain (Arabidopsis thaliana, UniProt Q9XIN7 14-156); settings: protein: recombinant; tags: GST; chain copies: 2; dsDNA, one strand shown
T8 sequence: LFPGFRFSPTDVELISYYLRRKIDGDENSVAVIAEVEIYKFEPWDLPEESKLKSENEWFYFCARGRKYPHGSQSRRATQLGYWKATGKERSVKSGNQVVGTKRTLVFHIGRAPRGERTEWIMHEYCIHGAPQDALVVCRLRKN
Procedure, shortened: as §1

GST-NAP(1-166) = target: T9, GST-NAP(1-166) (Arabidopsis thaliana, UniProt O49255 1-166); settings: protein: recombinant; tags: GST; chain copies: 2; dsDNA, one strand shown
T9 sequence: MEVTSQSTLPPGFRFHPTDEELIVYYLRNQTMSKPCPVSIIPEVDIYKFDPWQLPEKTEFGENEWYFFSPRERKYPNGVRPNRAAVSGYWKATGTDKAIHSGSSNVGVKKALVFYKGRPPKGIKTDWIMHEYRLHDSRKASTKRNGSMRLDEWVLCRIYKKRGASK
Procedure, shortened: as §1

GST-VND3 NAC domain = target: T10, GST-VND3 NAC domain (Arabidopsis thaliana, UniProt Q9FH59 12-162); settings: protein: recombinant; tags: GST; chain copies: 2; dsDNA, one strand shown
T10 sequence: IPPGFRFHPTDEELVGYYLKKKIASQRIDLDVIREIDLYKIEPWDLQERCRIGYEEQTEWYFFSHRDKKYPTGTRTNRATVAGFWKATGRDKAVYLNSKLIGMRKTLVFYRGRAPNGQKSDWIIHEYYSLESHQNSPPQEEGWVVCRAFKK
Procedure, shortened: as §1

GST-VND7 NAC domain = target: T11, GST-VND7 NAC domain (Arabidopsis thaliana, UniProt Q9C8W9 9-158); settings: protein: recombinant; tags: GST; chain copies: 2; dsDNA, one strand shown
T11 sequence: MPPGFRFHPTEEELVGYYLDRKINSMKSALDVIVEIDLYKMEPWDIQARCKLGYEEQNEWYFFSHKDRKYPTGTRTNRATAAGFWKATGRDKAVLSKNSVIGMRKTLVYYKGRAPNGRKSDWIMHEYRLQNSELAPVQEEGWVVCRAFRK
Procedure, shortened: as §1

GST-WRKY1(266-371) = GST-WRKY1(266-371) (Arabidopsis thaliana, UniProt Q9SI37 266-371); settings: protein: recombinant; tags: GST; dsDNA, one strand shown
Chain of GST-WRKY1(266-371) (Q9SI37 266-371): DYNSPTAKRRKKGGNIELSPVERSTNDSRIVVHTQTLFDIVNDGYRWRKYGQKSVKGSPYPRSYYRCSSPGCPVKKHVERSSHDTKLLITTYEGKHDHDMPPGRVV
Procedure, shortened: as §1

## CTGGCGTA
GST-ANAC092(1-176)
  binding signal: 0.371 E-score
GST-ANAC019 NAC domain
  binding signal: 0.106 E-score
GST-ANAC055(1-171)
  binding signal: 0.0635 E-score
[1]
  binding signal: 0.396 E-score
GST-NST2(1-184)
  binding signal: 0.203 E-score
GST-SND1(1-203)
  binding signal: 0.409 E-score

## ACGCCACG
GST-ANAC092(1-176)
  binding signal: 0.382 E-score
GST-ANAC019 NAC domain
  binding signal: 0.147 E-score
GST-ANAC055(1-171)
  binding signal: 0.14 E-score
GST-ATAF1 NAC domain
  binding signal: 0.0586 E-score
[1]
  binding signal: 0.409 E-score
GST-NST2(1-184)
  binding signal: 0.128 E-score
GST-SND1(1-203)
  binding signal: 0.249 E-score

## CACGCCAG
GST-ANAC092(1-176)
  binding signal: 0.385 E-score
GST-ANAC019 NAC domain
  binding signal: 0.0856 E-score
[1]
  binding signal: 0.429 E-score
GST-SND1(1-203)
  binding signal: 0.178 E-score

## GGGGGTAA
GST-NTL6(1-168)
  binding signal: 0.147 E-score
[1]
  binding signal: 0.166 E-score
GST-NTL8 NAC domain
  binding signal: 0.403 E-score
GST-SND1(1-203)
  binding signal: 0.229 E-score

## TACGCGAA
GST-ANAC092(1-176)
  binding signal: 0.268 E-score
GST-ANAC055(1-171)
  binding signal: 0.0984 E-score
GST-ATAF1 NAC domain
  binding signal: 0.119 E-score
[1]
  binding signal: 0.368 E-score
GST-NAP(1-166)
  binding signal: 0.0761 E-score
GST-NST2(1-184)
  binding signal: 0.185 E-score
GST-SND1(1-203)
  binding signal: 0.416 E-score

## GCTAAGGA
GST-NTL6(1-168)
  binding signal: 0.41 E-score
[1]
  binding signal: 0.142 E-score
GST-SND1(1-203)
  binding signal: 0.064 E-score

## ACGCCACC
GST-ANAC092(1-176)
  binding signal: 0.456 E-score
GST-ANAC019 NAC domain
  binding signal: 0.145 E-score
GST-ANAC055(1-171)
  binding signal: 0.0815 E-score
GST-ATAF1 NAC domain
  binding signal: 0.262 E-score
[1]
  binding signal: 0.472 E-score
GST-NAP(1-166)
  binding signal: 0.0741 E-score
GST-NST2(1-184)
  binding signal: 0.276 E-score
GST-SND1(1-203)
  binding signal: 0.408 E-score

## AAGACCAA
GST-NTL6(1-168)
  binding signal: 0.18 E-score
GST-ANAC019 NAC domain
  binding signal: 0.0878 E-score
GST-ANAC055(1-171)
  binding signal: 0.172 E-score
GST-ATAF1 NAC domain
  binding signal: 0.105 E-score
[1]
  binding signal: 0.124 E-score
GST-NST2(1-184)
  binding signal: 0.18 E-score
GST-VND3 NAC domain
  binding signal: 0.151 E-score
GST-VND7 NAC domain
  binding signal: 0.124 E-score
GST-WRKY1(266-371)
  binding signal: 0.42 E-score

## AGGAAACC
GST-NTL6(1-168)
  binding signal: 0.0999 E-score
[1]
  binding signal: 0.13 E-score
GST-NTL8 NAC domain
  binding signal: 0.482 E-score
GST-SND1(1-203)
  binding signal: 0.0696 E-score

## CTACGCCA
GST-ANAC092(1-176)
  binding signal: 0.283 E-score
GST-ATAF1 NAC domain
  binding signal: 0.057 E-score
[1]
  binding signal: 0.34 E-score
GST-NST2(1-184)
  binding signal: 0.147 E-score
GST-SND1(1-203)
  binding signal: 0.454 E-score

## GTATTGAC
GST-ANAC092(1-176)
  binding signal: 0.0776 E-score
GST-ANAC055(1-171)
  binding signal: 0.0594 E-score
[1]
  binding signal: 0.147 E-score
GST-NAP(1-166)
  binding signal: 0.121 E-score
GST-VND3 NAC domain
  binding signal: 0.0734 E-score
GST-VND7 NAC domain
  binding signal: 0.0877 E-score
GST-WRKY1(266-371)
  binding signal: 0.455 E-score

## AGGAAATC
GST-ANAC092(1-176)
  binding signal: 0.0998 E-score
GST-NTL6(1-168)
  binding signal: 0.102 E-score
GST-NST2(1-184)
  binding signal: 0.0993 E-score
GST-NTL8 NAC domain
  binding signal: 0.437 E-score
GST-SND1(1-203)
  binding signal: 0.0802 E-score

## ACCTTACC
GST-NTL6(1-168)
  binding signal: 0.306 E-score
GST-ATAF1 NAC domain
  binding signal: 0.0631 E-score
[1]
  binding signal: 0.111 E-score
GST-NTL8 NAC domain
  binding signal: 0.417 E-score
GST-SND1(1-203)
  binding signal: 0.152 E-score

## ACGCGATC
GST-ANAC092(1-176)
  binding signal: 0.314 E-score
[1]
  binding signal: 0.402 E-score
GST-NAP(1-166)
  binding signal: 0.116 E-score
GST-NST2(1-184)
  binding signal: 0.198 E-score
GST-SND1(1-203)
  binding signal: 0.364 E-score

## ACAGTCAA
GST-ANAC092(1-176)
  binding signal: 0.141 E-score
GST-ANAC055(1-171)
  binding signal: 0.0601 E-score
GST-ATAF1 NAC domain
  binding signal: 0.081 E-score
[1]
  binding signal: 0.0848 E-score
GST-NAP(1-166)
  binding signal: 0.0868 E-score
GST-NTL8 NAC domain
  binding signal: 0.164 E-score
GST-VND3 NAC domain
  binding signal: 0.0711 E-score
GST-VND7 NAC domain
  binding signal: 0.0752 E-score
GST-WRKY1(266-371)
  binding signal: 0.477 E-score
